RGS12 GoLoco inh: RGS12 GoLoco-Gai1 interaction inhibition. Gai1:RGS12 GoLoco peptide FP, rhodamine, 10 min. Potency, µM (doses to about 61.6 µM), inactives show at the top dose activity, negative = inhibition, actives largely listed as inhibitors. actives 0.44% (n = 230,000); active = well fitted inhibition curve with a large enough effect, not every such curve was filed as active; inactive = no such curve, though single readings can be large or run the other way; also: potency is read from the fitted curve at half-maximal effect; % is scaled to controls: 0 for no effect and ±100 for the full control effect; nearly all actives have a fitted effect of over 30% in size
Tb PFK inh: blocks T. brucei phosphofructokinase; actives 0.17% (n = 330,000); O15648; AID 485367; T. brucei PFK, ADP-Glo luminescence; Potency, µM (top dose mostly 57.5 µM), for inactives: top-dose activity, negative = inhibition, actives largely listed as inhibitors; active = well fitted inhibition curve with a large enough effect; inconclusive = small, poorly fitted or top-dose-only effect, or effect the other way;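 also: potency is read from the fitted curve at half-maximal effect; 0% = uninhibited 1x PFK enzyme wells and -100% = no-enzyme wells; nearly all actives have a fitted effect of over 60% in size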
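In TEA buffer at pH 8.0 with 5 mM MgCl2, enzyme (1.25 nM) converted F6P (0.5 mM) and ATP (0.1 mM) for 45 min at room temperature. ADP product was read by luciferase luminescence.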
Menin-MLL TR inh: displaces Texas Red mutant MLL peptide from human menin; Menin + Texas Red MLL mutant peptide, fluorescence polarization; Potency, µM (highest dose often 61.6 µM), inactives show top-dose FP activity change, negative = inhibition, most hits filed as inhibitors; actives 0.23% (n = 270,000); AID 1768; active = well fitted inhibition curve with a large enough effect in the polarisation, with a control signal flat, not every such curve was filed as active; inconclusive = small, poorly fitted or top-dose-only effect, or effect the other way, or a change in a side signal; inactive = no such curve, though single readings can be large or run the other way; the % refers to the polarisation; also: potency is read from the fitted curve at half-maximal effect; % of control where 0% means no effect
Menin-MLL FL inh: displaces fluorescein MLL peptide from human menin | 290,000 tested, under 10 active | Fluorescence polarization, fluorescein-MLL peptide displacement from menin | FP activity change, % at 61.4 µM; active = well fitted curve in the direction sought with a large enough effect in the polarisation, not every such curve was filed as active; inconclusive = small, poorly fitted or top-dose-only effect, or effect the other way, or a change in a side signal; inactive = no such curve, though single readings can be large or run the other way; the % refers to the polarisation; also: % of control where 0% means no effect
CXXC DNA block: blocks binding of human MLL CXXC domain to DNA | MLL-CXXC / FITC-HOXA9 DNA fluorescence polarization | Potency, µM (titrated, usually from 115 µM), without a hit: top-dose activity change, negative = inhibition, actives largely listed as inhibitors | Q03164 | actives 0.037% (n = 290,000) | AID 2662; active = well fitted inhibition curve with a large enough effect in the polarisation, with a control signal flat, not every such curve was filed as active; inconclusive = small, poorly fitted or top-dose-only effect, or effect the other way, or a change in a side signal; inactive = no such curve, though single readings can be large or run the other way; the % refers to the polarisation; also: potency is read from the fitted curve at half-maximal effect
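Purified MLL-CXXC (added from a 7 uM solution) was preincubated 5 min at ambient with pinned compounds in 50 mM Tris-HCl pH 7.5, 50 mM NaCl, 1 mM DTT, 0.05% BSA. Fluorescein-labeled HOX-A9 DNA (50 nM solution) followed, 30 min, then polarization read.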
Starred values were filed as active, the others as inactive; ? = inconclusive; nt = not tested or not shown; ! = not active in a repeat; [ ] = dose if it differs, or a comment. Only some compounds are listed: those with a hit (about 0.43% of all), similar ones and a draw of the others.

SMILES	RGS12 GoLoco inh	Tb PFK inh	Menin-MLL TR inh	Menin-MLL FL inh	CXXC DNA block
O=C(Oc1ccc(OC(=O)c2ccco2)c(S(=O)(=O)c2ccc(Br)cc2)c1)c1ccco1	-18%	-3%	10µM*	-1	118%
Cn1c[n+](C)cc1/C=N/O	4µM*	0%	nt	2	1%
COc1ccc(SCC(Cc2ccccc2)N2CCN(CC(C)C)CCC2=O)cc1 (configuration not stated)	nt	nt	-27%	-1	nt
Clc1nssc1=Nc1ccc(Br)cc1	13%	?	-11%	-6	2%
C=CCn1c(P(=O)(O)c2ccccc2)nc2ccccc21	5.6µM*	-1%	-1%	2	-9%
O=C(Nc1nc(-c2ccc(S(=O)(=O)N3CCCCCC3)cc2)cs1)c1cccs1	15%	1%	22µM*	4	25%
S=C1NCN(Cc2ccco2)CN1	-6%	0%	nt	0	-15%
N#Cc1ccc(NC(=O)CCc2ccc(S(=O)(=O)N3CCOCC3)cc2)cc1	-1%	-4%	-2%	4	-2%
O=C(Cn1cc([N+](=O)[O-])cn1)Nc1ccc(Cn2cc(Br)cn2)cc1	12%	27µM*	14%	1	6%
CCCN(CC(=O)Nc1ccccc1C)C(=O)C1CCN(C(=O)Nc2ccccc2)CC1	nt	-6%	nt	nt	nt
CCOC(=O)Cn1c2[n+](c3ccccc31)CC(O)CS2 (configuration not stated)	16µM*	3%	-8%	0	-14%
Cc1nn(-c2ccc(Cl)cc2)c(=O)c2ccccc12	-13%	14%	-3%	-2	-1%
COc1cccc(Cn2c(=O)c(-c3ccc(Cl)cc3)nc3cncnc32)c1	21%	nt	0%	10	nt
O=C(OC[C@H]1O[C@@H](OC(=O)c2cc(O)c(O)c(OC(=O)c3cc(O)c(O)c(O)c3)c2)[C@H](OC(=O)c2cc(O)c(O)c(OC(=O)c3cc(O)c(O)c(O)c3)c2)[C@@H](OC(=O)c2cc(O)c(O)c(OC(=O)c3cc(O)c(O)c(O)c3)c2)[C@@H]1OC(=O)c1cc(O)c(O)c(OC(=O)c2cc(O)c(O)c(O)c2)c1)c1cc(O)c(O)c(OC(=O)c2cc(O)c(O)c(O)c2)c1	nt	0.095µM*	nt	nt	nt
COC(=O)c1cc2c(-c3ccccc3)c(C)c3ccccn3c-2c1C(=O)OC	37%	0%	35µM*	?	-1%
CC(C)OP(=O)(c1ccc(N(C)C)cc1)C(O)c1ccc(N(C)C)cc1 (configuration not stated)	nt	2%	10µM*	2	15%
CN(C)/C=C1\C(=O)N(c2ccc(Cl)c(Cl)c2)CS1(=O)=O	-2%	1%	4%	-1	4%
COC(=O)c1cc(NC(=O)c2ccccc2)c(=O)oc1/C=C/Nc1ccc(Oc2ccccc2)cc1	-87%	10%	10µM*	?	?
COC(=O)c1ccccc1N	32µM*	nt	nt	nt	nt
O=C1CCCC/C1=C\Nc1ccc(O)cc1	-28%	-24%	32µM*	1	4%
ICCc1ccccc1	3.2µM*	nt	nt	nt	nt
O=[N+]([O-])c1ccc2c(c1)S(=O)(=O)C=C2	nt	nt	?	3	nt
Cc1ccc(N2C(=O)NC(=O)/C(=C/C=C/c3ccco3)C2=O)cc1	23%	?	15%	?	-10%
CC(C)[C@H](NC(=O)CNC(=O)OC(C)(C)C)C(=O)N[C@H](C=O)C(C)C	3%	nt	nt	nt	nt
CCOc1cc(N2CCOCC2)c(OCC)cc1NC(C)C(=O)N1CCN(CC)CC1 (configuration not stated)	-18%	-20%	32µM*	0	17%
SMILES	RGS12 GoLoco inh	Tb PFK inh	Menin-MLL TR inh	Menin-MLL FL inh	CXXC DNA block
O=C(NCc1ccc(Cl)cc1)c1cc(-c2cccs2)on1	8%	1%	28µM*	5	6%
CCCCCCCCCCCCCCCC[N+](C)(C)C	-2%	0%	28µM*!	2	?
Nc1nnc(Cc2ccccc2)s1	5%	-6%	3%	-2	-10%
COc1ccc(-c2nc3c(c4c2C[C@H](c2ccccc2)OC4)CN(S(=O)(=O)c2ccc(C#N)cc2)CC3)c(C)c1	-13%[14.2 µM]	nt	-3%[11.7 µM]	5[11.7 µM]	nt
CC(C)(C)c1ccc2c(S(=O)(=O)O)c(C(C)(C)C)ccc2c1	nt	nt	22%	5	7%
CCn1c(=O)n(C2=C(CO)CN(CC3CCCCCCC3)CC2)c2ccccc21	nt	nt	-12%	-2	nt
Cc1ccc(C(OCC(C)(C)C[N+](C)(C)C)c2ccccc2)cc1 (configuration not stated)	8.9µM*	-6%	-6%	4	16%
CCCCn1c(N)c(N(CCOC)C(=O)c2ccc(Cl)c(S(=O)(=O)N3CCCCC3)c2)c(=O)[nH]c1=O	nt	1%	nt	nt	nt
O=[N+]([O-])c1cccc(Cl)c1Cl	3.2µM*	nt	nt	nt	nt
COc1ccccc1NC(C)=O	1%	-1%	6%	-3	-1%
COCCCNC(=O)c1ccc(Cn2c(=O)c3ccccc3n(Cc3ccc(C)cc3)c2=O)cc1	2%	4%	-10%	-5	-9%
Cc1ccc(Cn2c(N)nc3ccccc32)cc1	nt	0%	-10%	0	23%
O=C(O)c1ccccc1C1=Nc2ccc(O)cc2Oc2cc(O)ccc21	25µM*	-2%	?	?	?
COC(=O)c1c(Cl)c2n3ccccc3c(C)c(-c3ccccc3)c-2c1C(=O)OC	14µM*	0%	-18%	?	?
COc1ccc(-c2nnc(NC(=O)Cc3ccccc3)o2)cc1	nt	-2%	0%	-1	2%

Assay outcomes from PubChem BioAssay.
